Results published in the supplement of paper PMC11732987, “Enantioselective OTUD7B fragment discovery through chemoproteomics screening and high-throughput optimisation” (Communications Chemistry, 2025).

Assays:
Experiment in all cases: log2 ratio of Biotin-Ahx-Ub-VS probe labelling (fragment/DMSO); higher = less target engagement (more negative = stronger competition), active = hit call of the paper (q ≤ 0.05, log2 ratio ≤ -1)
Conditions in all cases: compound concentration: 200 uM; treatment time: 3 h
USP34 = USP34 (UniProt Q70CQ2)
USP34, sequence (Q70CQ2 whole entry, the tested form may be a part): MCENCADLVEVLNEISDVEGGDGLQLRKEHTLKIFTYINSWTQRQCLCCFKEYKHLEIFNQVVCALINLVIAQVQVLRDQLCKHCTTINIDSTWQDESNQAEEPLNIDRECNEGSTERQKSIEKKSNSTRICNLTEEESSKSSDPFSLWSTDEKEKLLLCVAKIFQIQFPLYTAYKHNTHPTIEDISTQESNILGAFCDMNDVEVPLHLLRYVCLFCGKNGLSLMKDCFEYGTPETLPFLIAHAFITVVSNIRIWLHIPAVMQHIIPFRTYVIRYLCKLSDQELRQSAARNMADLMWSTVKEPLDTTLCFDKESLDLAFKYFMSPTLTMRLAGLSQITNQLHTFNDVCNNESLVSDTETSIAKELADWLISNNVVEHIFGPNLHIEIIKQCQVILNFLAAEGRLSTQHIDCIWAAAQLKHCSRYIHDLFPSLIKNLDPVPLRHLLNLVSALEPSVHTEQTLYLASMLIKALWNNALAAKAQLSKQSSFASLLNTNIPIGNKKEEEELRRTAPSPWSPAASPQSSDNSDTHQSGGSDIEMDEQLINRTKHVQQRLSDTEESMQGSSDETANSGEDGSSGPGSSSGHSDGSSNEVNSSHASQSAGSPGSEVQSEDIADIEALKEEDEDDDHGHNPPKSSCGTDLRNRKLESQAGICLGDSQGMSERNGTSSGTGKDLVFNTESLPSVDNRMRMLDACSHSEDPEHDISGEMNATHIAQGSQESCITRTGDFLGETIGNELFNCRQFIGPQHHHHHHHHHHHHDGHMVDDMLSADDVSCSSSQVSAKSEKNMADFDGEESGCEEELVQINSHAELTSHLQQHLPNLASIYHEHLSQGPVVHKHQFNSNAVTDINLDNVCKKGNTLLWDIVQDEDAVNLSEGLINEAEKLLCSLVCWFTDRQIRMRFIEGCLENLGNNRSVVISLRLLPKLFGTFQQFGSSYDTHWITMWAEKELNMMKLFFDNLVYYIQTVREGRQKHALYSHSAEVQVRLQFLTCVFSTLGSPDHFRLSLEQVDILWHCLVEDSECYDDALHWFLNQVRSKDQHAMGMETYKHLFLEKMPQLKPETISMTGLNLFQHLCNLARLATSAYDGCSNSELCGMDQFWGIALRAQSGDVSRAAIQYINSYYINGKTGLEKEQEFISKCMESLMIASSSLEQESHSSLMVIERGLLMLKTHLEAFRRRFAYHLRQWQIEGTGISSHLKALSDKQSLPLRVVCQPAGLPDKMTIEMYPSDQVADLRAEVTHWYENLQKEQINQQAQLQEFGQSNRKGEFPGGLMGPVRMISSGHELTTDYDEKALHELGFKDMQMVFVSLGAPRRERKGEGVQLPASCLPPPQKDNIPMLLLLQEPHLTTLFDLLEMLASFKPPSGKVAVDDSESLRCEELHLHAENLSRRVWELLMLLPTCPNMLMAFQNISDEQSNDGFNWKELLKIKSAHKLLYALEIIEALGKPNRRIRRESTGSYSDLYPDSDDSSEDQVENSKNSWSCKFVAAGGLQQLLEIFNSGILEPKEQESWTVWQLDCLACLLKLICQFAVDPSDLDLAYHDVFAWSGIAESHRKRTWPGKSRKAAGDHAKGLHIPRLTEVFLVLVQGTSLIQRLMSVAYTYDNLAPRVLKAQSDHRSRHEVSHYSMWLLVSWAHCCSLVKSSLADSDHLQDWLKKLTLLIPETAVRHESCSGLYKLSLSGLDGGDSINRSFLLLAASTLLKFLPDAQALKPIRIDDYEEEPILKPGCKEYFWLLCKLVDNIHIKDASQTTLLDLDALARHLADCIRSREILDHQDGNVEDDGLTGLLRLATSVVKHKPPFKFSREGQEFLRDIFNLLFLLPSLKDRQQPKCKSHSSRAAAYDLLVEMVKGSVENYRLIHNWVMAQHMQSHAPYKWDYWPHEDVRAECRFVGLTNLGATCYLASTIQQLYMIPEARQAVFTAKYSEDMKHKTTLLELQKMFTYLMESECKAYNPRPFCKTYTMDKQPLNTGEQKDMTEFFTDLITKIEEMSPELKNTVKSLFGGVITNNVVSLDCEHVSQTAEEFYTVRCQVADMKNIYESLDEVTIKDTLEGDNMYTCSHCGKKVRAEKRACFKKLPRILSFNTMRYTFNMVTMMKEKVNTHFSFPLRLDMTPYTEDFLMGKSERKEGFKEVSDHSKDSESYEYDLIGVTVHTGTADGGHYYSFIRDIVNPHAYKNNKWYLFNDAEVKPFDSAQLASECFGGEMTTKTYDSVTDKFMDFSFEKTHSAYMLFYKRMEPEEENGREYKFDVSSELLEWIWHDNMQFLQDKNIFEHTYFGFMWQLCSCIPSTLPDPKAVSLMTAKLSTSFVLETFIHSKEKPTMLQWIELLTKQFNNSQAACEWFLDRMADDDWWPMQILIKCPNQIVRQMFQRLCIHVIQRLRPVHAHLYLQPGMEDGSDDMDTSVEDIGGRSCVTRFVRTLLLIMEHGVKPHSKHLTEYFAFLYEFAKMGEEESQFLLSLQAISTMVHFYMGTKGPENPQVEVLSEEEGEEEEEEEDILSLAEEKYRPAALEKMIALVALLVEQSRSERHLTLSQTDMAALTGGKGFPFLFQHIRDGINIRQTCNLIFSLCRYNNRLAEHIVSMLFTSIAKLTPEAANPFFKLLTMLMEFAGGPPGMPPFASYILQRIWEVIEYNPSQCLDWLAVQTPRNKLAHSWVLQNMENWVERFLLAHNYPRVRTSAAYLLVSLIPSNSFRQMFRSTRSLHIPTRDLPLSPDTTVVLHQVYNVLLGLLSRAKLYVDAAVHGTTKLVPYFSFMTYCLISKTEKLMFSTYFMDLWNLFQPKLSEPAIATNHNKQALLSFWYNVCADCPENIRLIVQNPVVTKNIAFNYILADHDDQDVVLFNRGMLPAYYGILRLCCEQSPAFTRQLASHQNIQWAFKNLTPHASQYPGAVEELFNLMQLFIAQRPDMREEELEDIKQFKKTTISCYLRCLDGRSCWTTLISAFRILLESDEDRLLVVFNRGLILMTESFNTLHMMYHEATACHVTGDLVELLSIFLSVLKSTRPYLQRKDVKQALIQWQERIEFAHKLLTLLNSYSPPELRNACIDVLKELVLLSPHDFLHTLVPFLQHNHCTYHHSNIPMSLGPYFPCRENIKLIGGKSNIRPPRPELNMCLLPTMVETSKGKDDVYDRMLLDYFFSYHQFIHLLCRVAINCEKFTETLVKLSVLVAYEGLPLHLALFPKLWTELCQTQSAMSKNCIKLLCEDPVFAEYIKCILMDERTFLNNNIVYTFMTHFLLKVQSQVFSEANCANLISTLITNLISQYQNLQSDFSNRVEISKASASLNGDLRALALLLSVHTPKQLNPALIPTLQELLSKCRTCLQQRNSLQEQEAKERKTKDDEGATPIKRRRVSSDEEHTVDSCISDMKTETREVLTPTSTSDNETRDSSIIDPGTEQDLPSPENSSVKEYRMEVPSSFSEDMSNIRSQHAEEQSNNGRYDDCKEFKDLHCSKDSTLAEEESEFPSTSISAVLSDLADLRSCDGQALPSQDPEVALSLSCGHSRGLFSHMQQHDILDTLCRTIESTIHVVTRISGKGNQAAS
Outline: (§1)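 Labelled DUBs from HEK293T lysate were NeutrAvidin-enriched, digested with LysC and trypsin, and run by diaPASEF LC-MS/MS. Before that, each 495 µg sample in Tris/CHAPS/IGEPAL buffer with protease inhibitors was treated in triplicate with fragment at 200 µM or vehicle for 3 h, then with Biotin-Ahx-Ub-VS at 0.5 µM final for 1 h. Values are average log2 ratios of fragment over vehicle by unpaired t-test, based on global-median-normalised Spectronaut label-free quantities from proteins with ≥2 unique peptides.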

USP36 = target: T1, USP36 (UniProt Q9P275)
T1 sequence (whole entry): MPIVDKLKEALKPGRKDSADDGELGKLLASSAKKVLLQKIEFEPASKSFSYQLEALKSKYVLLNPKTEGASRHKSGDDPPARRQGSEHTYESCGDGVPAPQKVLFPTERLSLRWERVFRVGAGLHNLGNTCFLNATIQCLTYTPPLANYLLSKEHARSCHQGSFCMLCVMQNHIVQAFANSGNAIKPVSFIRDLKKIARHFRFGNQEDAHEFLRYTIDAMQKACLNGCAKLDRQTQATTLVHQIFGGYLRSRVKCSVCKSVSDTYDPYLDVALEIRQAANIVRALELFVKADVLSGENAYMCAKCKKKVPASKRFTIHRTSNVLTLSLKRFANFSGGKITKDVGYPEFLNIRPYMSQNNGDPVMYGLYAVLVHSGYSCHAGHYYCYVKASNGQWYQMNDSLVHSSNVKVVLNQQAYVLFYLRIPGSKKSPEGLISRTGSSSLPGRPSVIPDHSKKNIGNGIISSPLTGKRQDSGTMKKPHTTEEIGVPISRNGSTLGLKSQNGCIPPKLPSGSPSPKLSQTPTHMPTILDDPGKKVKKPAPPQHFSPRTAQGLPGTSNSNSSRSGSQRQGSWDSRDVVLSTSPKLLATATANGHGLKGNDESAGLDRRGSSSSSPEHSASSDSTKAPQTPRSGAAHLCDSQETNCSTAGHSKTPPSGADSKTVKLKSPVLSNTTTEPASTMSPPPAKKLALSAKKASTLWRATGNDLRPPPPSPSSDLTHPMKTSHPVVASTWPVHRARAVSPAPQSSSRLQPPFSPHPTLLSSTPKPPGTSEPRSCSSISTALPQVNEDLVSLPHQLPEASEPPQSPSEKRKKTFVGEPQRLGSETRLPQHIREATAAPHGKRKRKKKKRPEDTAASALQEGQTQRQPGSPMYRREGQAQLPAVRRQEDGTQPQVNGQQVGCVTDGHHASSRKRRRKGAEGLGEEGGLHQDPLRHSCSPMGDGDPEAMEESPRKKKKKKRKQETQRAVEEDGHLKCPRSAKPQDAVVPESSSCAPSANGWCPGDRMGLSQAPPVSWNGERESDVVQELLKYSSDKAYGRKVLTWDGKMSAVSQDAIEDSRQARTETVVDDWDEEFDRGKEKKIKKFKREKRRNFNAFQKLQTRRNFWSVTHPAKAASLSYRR
Outline: as §1

USP38 = target: T2, USP38 (UniProt Q8NB14)
T2 sequence (whole entry): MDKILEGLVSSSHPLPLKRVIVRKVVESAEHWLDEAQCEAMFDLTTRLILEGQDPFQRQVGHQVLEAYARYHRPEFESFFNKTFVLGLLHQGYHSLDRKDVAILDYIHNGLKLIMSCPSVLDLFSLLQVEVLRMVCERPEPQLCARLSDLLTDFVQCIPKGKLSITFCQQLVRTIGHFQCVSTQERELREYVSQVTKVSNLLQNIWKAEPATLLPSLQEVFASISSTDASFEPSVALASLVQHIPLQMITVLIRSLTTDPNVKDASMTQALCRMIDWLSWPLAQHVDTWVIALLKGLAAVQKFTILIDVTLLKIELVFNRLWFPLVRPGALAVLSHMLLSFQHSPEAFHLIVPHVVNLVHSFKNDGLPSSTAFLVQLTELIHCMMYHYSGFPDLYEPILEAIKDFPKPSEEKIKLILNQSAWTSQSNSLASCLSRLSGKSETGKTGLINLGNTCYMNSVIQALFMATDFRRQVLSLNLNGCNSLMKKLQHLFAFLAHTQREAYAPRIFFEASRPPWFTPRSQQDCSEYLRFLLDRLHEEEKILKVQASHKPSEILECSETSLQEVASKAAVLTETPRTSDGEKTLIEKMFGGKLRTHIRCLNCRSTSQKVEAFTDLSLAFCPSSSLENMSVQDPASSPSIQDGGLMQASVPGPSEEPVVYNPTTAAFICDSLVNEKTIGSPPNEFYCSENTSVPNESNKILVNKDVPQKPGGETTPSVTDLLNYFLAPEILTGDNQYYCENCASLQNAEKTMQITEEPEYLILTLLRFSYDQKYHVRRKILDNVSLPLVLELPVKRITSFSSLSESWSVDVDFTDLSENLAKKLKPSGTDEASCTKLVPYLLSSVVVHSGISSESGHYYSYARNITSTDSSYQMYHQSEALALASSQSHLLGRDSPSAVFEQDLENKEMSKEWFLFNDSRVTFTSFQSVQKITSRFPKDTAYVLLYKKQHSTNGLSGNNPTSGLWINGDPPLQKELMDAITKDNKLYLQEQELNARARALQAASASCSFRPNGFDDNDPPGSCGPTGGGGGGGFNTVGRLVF
Outline: as §1

USP39 = target: T3, USP39 (UniProt Q53GS9)
T3 sequence (whole entry): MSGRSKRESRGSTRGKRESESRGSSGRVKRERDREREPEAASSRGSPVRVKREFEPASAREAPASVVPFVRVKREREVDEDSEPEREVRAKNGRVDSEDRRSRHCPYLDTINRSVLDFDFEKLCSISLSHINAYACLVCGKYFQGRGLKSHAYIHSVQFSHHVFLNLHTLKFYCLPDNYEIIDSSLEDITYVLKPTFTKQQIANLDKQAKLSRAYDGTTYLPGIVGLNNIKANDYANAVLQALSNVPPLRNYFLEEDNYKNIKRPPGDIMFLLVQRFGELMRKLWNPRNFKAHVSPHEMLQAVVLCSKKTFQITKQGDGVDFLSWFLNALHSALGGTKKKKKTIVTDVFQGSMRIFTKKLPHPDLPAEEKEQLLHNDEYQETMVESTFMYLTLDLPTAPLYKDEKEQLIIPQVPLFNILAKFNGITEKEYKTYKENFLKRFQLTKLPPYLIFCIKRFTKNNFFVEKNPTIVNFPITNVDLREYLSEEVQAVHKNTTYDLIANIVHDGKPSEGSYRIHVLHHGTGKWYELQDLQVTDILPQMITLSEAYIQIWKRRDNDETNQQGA
Outline: as §1

USP4 = target: T4, USP4 (UniProt Q13107)
T4 sequence (whole entry): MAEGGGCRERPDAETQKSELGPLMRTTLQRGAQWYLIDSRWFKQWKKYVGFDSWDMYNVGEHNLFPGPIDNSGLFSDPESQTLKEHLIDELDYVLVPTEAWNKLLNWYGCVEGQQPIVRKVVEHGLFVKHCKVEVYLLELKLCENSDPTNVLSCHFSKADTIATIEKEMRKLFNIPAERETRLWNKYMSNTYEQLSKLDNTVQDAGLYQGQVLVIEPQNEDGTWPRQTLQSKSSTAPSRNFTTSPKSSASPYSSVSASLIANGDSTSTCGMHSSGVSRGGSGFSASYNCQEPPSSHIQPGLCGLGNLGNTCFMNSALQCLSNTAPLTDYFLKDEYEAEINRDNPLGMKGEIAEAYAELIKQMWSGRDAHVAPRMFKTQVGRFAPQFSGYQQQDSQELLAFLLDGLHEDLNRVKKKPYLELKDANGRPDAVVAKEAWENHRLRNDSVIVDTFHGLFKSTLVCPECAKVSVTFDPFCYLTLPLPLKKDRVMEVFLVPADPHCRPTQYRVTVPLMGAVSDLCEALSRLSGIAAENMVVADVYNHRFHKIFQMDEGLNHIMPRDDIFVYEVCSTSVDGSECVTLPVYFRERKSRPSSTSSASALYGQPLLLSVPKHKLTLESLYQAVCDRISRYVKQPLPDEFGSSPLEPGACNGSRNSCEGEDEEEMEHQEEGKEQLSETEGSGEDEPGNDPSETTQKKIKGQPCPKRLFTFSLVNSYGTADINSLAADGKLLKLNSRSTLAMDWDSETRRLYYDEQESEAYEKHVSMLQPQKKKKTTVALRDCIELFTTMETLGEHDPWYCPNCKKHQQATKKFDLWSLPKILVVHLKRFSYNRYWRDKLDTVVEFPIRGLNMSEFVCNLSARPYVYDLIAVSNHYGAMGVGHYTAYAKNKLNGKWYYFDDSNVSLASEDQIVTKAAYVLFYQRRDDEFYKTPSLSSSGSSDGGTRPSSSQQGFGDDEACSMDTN
Outline: as §1

Measured: log2 ratio of Biotin-Ahx-Ub-VS probe labelling

NC(=O)C(Cc1ccccc1)NC(=O)CCl (stereo not given)
inactive: USP34 -0.217 | USP36 0.0618 | USP38 -0.0263 | USP39 -0.257 | USP4 0.0089
